The AC50 is the concentration at which the activity in the assay is half-maximal.

The values below come from PubChem BioAssay (EPA / NIEHS).

Test [1] in a line: CCTE_Shafer_MEA_acute_burst_percentage_mean: CCTE's Neural Acute Assay for Percentage of Spikes in a Burst, Shafer Lab (AID 2284017).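 For AC50: curve fitted for loss of signal so potency reflects decreased burst percentage.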 In outline:
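Compounds were tested at 0.03-40 uM on primary rat cortical neuron networks grown over microelectrodes, with at least three wells per compound. Spontaneous firing was recorded for 40 min before and 40 min after dosing, and the change in burst percentage was computed per well.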

Test [2] can be described thus: CCTE_Shafer_MEA_acute_burst_percentage_std: CCTE's Neural Acute Assay for Standard Deviation of Burst Percentage, Shafer Lab (AID 2284018).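 Note: fitted in the negative direction so actives lower burst percentage SD.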 The gist of the method: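 Primary rat cortical neurons on 16-electrode MEA wells were recorded 40 min at baseline (DIV 13 or 15), then 40 min after compound (0.03-40 uM), at 37 C. Well value is SD across electrodes of spikes-in-bursts/total spikes; endpoint is percent change, DMSO-referenced.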

Test [3] in a line: CCTE_Shafer_MEA_acute_per_network_burst_spike_number_mean: CCTE's Neural Acute Assay for Average Number of Spikes in a Network Burst, Shafer Lab (AID 2284019).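 For AC50: curve fitted for loss of signal so actives reduce spikes per network burst.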 The gist of the method:
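Acute exposure of rat primary cortical networks (DIV 13/15) on MEAs; adaptive spike detection at 8x rms noise, 37 C. Percent change in spikes per network burst after 40 min with compound (0.03-40 uM), negative direction vs DMSO.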

Test [4] in a line: CCTE_Shafer_MEA_acute_per_network_burst_electrodes_number_mean: CCTE's Neural Acute Assay for Mean Number of Electrodes in a Network Burst, Shafer Lab (AID 2284021).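 Note: curves fitted for decreases only so hits reduce electrodes per burst.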 The gist of the method:
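Rat primary cortical neurons on 48-well MEAs, DIV 13 or 15, were treated at 0.03-40 uM. Spikes were detected at 8x rms noise and recorded at 37 C. The mean electrodes per network burst in a 40 min exposure recording was expressed as percent change from a 40 min baseline.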

A short description of test [5]: CCTE_Shafer_MEA_acute_network_burst_percentage: CCTE's Neural Acute Assay for Percentage of Network Bursts, Shafer Lab (AID 2284022).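 Note: curves fitted for loss so actives lower network burst percentage.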 In outline:
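Rat primary cortical neuron networks on 48-well MEA plates, DIV 13 or 15, treated acutely with compound (0.03-40 uM, at least three wells). Percent of spikes within network bursts compared between 40-min recordings before and during exposure at 37 C, expressed as percent change.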

The nature of test [6]: CCTE_Shafer_MEA_acute_cross_correlation_HWHM: CCTE's Neural Acute Assay for Cross Correlation at Half Width at Half Maximum, Shafer Lab (AID 2284026).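 Note: hits are a decrease in cross-correlogram half width relative to DMSO.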 The gist of the method: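 Rat primary cortical neurons on 48-well MEA plates; 40-min baseline and 40-min post-exposure recordings at 37 C on DIV 13 or 15, compounds 0.03-40 uM. Spikes detected at 8x rms noise; percent change in cross-correlogram HWHM per well vs baseline.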

Test [7] can be described thus: CCTE_Shafer_MEA_dev_firing_rate_mean: CCTE's Neural Network Formation Assay for Mean Firing Rate, Shafer Lab (AID 2284031).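 Note: curve fitted for loss of firing so AC50 reflects decreased mean firing rate.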 In outline:
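Extracellular spike frequency, AUC over DIV 5–12 recordings, in rat cortical neuron MEA cultures dosed from plating; loss direction vs DMSO.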

A short description of test [8]: CCTE_Shafer_MEA_dev_per_burst_spike_percent: CCTE's Neural Network Formation Assay for Percent of Spikes in a Burst, Shafer Lab (AID 2284032).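 Note: fitted as a decrease in burst spike percentage below DMSO baseline.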 The gist of the method:
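Value is trapezoidal AUC over recordings on days 5, 7, 9 and 12 of the well-mean fraction of spikes falling in single-electrode bursts; rat cortical cultures exposed continuously from plating, treatment renewed DIV 5 and 9, fitted downward against DMSO.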

Test [9] can be described thus: CCTE_Shafer_MEA_dev_active_electrodes_number: CCTE's Neural Network Formation Assay for Number of Active Electrodes, Shafer Lab (AID 2284040; active = hit-call score of the fitted dose curve at least 0.9, where 1 is the maximum;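 note: potency for loss of active electrodes versus DMSO so lower counts are hits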). In outline:
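Developing rat cortical networks on MEAs, exposed DIV 0–12. Value is the AUC of active-electrode counts (≥5 spikes/min) from days 5, 7, 9, 12, relative to DMSO.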

The nature of test [10]: CCTE_Shafer_MEA_dev_burst_rate: CCTE's Neural Network Formation Assay for Burst Rate, Shafer Lab (AID 2284042).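 Note: potency for loss of burst rate below DMSO control.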 The gist of the method:
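Developmental network assay measuring how 12-day exposure of rat cortical neuron cultures alters bursting on extracellular MEA recordings. Values are AUC of well-mean burst rate across four recording days, relative to DMSO vehicle.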

Test [11] in a line: CCTE_Shafer_MEA_acute_cross_correlation_area: CCTE's Neural Acute Assay for Area of Cross Correlation, Shafer Lab (AID 2284024).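 Note: curves fitted for loss of cross-correlation area so actives lower synchrony.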 The gist of the method:
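Rat primary cortical neurons on 48-well MEA, DIV 13 or 15; compounds 0.03-40 uM. Baseline and post-exposure 40 min recordings at 37 C; percent change in area under pooled inter-electrode cross-correlation near zero lag, relative to DMSO.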

The target in test [12] is Estrogen receptor (Homo sapiens) (UniProt P03372). The test can be described thus: CCTE_Deisenroth_AIME_384WELL_LUC_Active: CCTE's 384-well Estrogen Receptor Transactivation Assay with AIME metabolic competence (ERTA luciferase; metabolism positive), Deisenroth Lab (AID 2284030; active = hit-call score of the fitted dose curve at least 0.9, where 1 is the maximum). The gist of the method: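 Chemicals (10-point, 0.002-200 uM) were first incubated 2 hours with alginate-immobilized induced male Sprague Dawley rat liver S9. The conditioned medium was then applied to VM7Luc4E2 cells for 24 hours, with ER luciferase induction read by luminescence relative to 17beta-estradiol.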
Chain of Estrogen receptor (Homo sapiens) (P03372 whole entry, looked up): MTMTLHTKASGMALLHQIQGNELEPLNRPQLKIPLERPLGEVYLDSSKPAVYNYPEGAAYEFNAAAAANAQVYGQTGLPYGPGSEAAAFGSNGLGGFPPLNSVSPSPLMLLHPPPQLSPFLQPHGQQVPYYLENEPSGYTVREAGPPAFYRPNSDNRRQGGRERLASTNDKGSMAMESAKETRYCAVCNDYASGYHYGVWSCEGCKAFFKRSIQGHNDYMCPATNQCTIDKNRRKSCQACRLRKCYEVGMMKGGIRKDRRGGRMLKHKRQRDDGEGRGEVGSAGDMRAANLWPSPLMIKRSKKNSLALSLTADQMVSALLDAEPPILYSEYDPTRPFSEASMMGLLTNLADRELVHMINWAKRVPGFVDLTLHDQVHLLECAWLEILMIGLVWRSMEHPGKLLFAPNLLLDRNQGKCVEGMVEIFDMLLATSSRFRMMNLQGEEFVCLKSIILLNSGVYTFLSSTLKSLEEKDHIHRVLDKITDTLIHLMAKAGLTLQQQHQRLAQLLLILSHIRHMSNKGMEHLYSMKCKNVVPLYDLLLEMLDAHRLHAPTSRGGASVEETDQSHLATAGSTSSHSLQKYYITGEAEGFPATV

Test [13] in a line: CCTE_Deisenroth_AIME_384WELL_CTox_Active: Cytotoxicity Assessment (CTOX) in CCTE's 384-well Estrogen Receptor Transactivation Assay with AIME metabolic competence (metabolism positive), Deisenroth Lab (AID 2284037; active = hit-call score of the fitted dose curve at least 0.9, where 1 is the maximum;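 note: chemicals first conditioned 2 h by alginate-bound induced rat liver S9 before cells; activity means signal loss indicating cell death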). The gist of the method:
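VM7Luc4E2 breast cells received medium pre-incubated 2 h with chemical over alginate microspheres holding induced male Sprague Dawley rat liver S9; viability read 24 h later by protease-substrate fluorescence. Loss of signal, bidirectional fit, 0.002–200 uM.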

The nature of test [14]: CCTE_Deisenroth_AIME_384WELL_CTox_Inactive: Cytotoxicity Assessment (CTOX) in CCTE's 384-well Estrogen Receptor Transactivation Assay without AIME metabolic competence (metabolism negative), Deisenroth Lab (AID 2284039; active = hit-call score of the fitted dose curve at least 0.9, where 1 is the maximum;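 note: cell viability via live-cell protease substrate cleaved to fluorescent probe; cells exposed 24 h to medium preincubated 2 h with alginate-water beads without S9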). In outline: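 Fluorescence from a live-cell protease substrate, read after 24 h in VM7Luc4E2 cells, indicated viability. Test medium came from a 2 h AIME step without hepatic S9 (alginate-water microspheres); concentrations spanned 0.002 - 200 uM, single technical replicate per run.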

For test [15], the target named is Estrogen receptor (Homo sapiens) (UniProt P03372). The test can be described thus: CCTE_Deisenroth_AIME_384WELL_LUC_Shift: CCTE's 384-well Estrogen Receptor Transactivation Assay with AIME metabolic competence data shift (ERTA luciferase; difference in metabolism positive and negative), Deisenroth Lab (AID 2284041).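 Note: shift is response with S9 minus without S9 so positive means metabolism raised ER signal.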 In outline: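 Here, parent compounds undergo 2 h phase I metabolism by PB/BNF-induced rat S9 before 24 h transactivation in VM7Luc4E2 cells; the curve models S9-positive minus S9-negative response over a 10-point series.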

Records with an inconclusive call do not appear. Active and inactive are the calls of the source. Rule for the calls, unless noted: active = hit-call score of the fitted dose curve at least 0.9, where 1 is the maximum; inactive = score below 0.9.

For `CN(C)CCCN1c2ccccc2Sc2ccc(Cl)cc21`, the AC50 in test [1] was 33.2 µM (active); in [2], 31.6 µM (active); in test [6], 31.5 µM (active); in [7] it was 3.43 µM (active); in test [8], 6.1 µM (active); in test [9], 5.17 µM (active). Also, in test [10], the half-maximal activity concentration (AC50) was 5.08 µM (active). For the same compound, the call in test [3], in test [4] and in [5] was inactive.

In the case of `CCCC(=O)O`, the outcome in test [1], in test [2], in [3], in test [4], in [5] and in test [11] was inactive. Further, the compound was called inactive in [6].

Take `CCCCC(CC)COP(=O)(OCC(CC)CCCC)OCC(CC)CCCC` (stereo not given): the outcome in [1], in [2], in [3], in [4], in test [5] and in test [11] was inactive. The compound was classed as inactive in [6].

Take `COC(=O)[C@H]1[C@H]2C[C@@H]3c4[nH]c5cc(OC)ccc5c4CCN3C[C@H]2C[C@@H](OC(=O)c2cc(OC)c(OC)c(OC)c2)[C@@H]1OC`: the AC50 in test [1] was 34.3 µM (active); in test [3], 0.808 µM (active); in test [6], 20 µM (active); in [7], 2.8 µM (active); in [8], 5.76 µM (active); in test [9] it was 5.24 µM (active). In [10], the AC50 is 5.23 µM (active). Further, the outcome in [2], in [4], in [5] and in test [11] was inactive.

`CCc1cc(C2=C(C(=O)O)N(c3ccccc3C(F)(F)F)S(=O)(=O)c3ccccc32)cc2c1OCO2`: the result in [1], in test [2], in [3], in test [4], in [5] and in [11] was inactive. In [6], the compound was called inactive.

Take `CC1=C(C)S(=O)(=O)CCS1(=O)=O`: the compound was classed as inactive in [1], in test [2], in [3], in test [4], in [5] and in [11]. The outcome in test [6], in test [12] and in [15] was inactive. In addition, the AC50 was 172 µM (active) in [13] and 100 µM (active) in test [14].

Regarding `CC(N)=O`, the compound was classed as inactive in test [1], in test [2], in [3], in [4], in test [5] and in test [11]. Also, the outcome in test [6] was inactive.
